# Screening results deposited in PubChem BioAssay by National Center for Advancing Translational Sciences (NCATS).
# HT1080-NT tox: kills 2HG-producing HT-1080-NT fibrosarcoma cells; HT-1080-NT fibrosarcoma viability, CellTiter-Glo ATP luminescence, 48 h; Potency, µM (series often up to 46.1 µM), hits mostly cytotoxic; hit rate 1.6% among 360,000; AID 686970;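 note: NT is the 2HG producing partner of a matched IDH1 knockdown line; nearly all actives have a fitted effect of over 55% in size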
#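 Viability of the 2HG-overproducing fibrosarcoma line after 48 hours of compound exposure at 37 degrees C was determined by luminescence with CellTiter-Glo, and concentration-effect curves were then fitted and categorized.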
# DT40 TDP1 CPT: DT40-hTDP1 cell growth loss with CPT. chicken DT40 Tdp1-/-;hTDP1 cells + 20 nM CPT, ATP luminescence, 48 h. Potency, µM (top dose mostly 46.2 µM), actives largely listed as inhibitors. hit rate 12% among 420,000. AID 686979; note: nearly all actives have a fitted effect of over 55% in size
#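 Chicken DT40 Tdp1-/- cells complemented with human TDP1, 400 cells/well, exposed to compounds plus 20 nM camptothecin for at least 48 h at 37 C; viability read as ATP content by CellTiter-Glo luminescence.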
# HT1080 IDH1KD tx: toxicity to HT-1080 IDH1 knockdown cells (counter line) | HT-1080 IDH1 knockdown viability, ATP luminescence, 48 h | Potency, µM (titrated, usually from 46.1 µM), hits mostly cytotoxic | hit rate 2% among 360,000 | AID 686971
#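 Using the IDH1-knockdown HT-1080 line run in the same batch and compound series as the NT line, viability after 48 h at 37 °C was determined by CellTiter-Glo luminescence and expressed as % activity.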
# TDP1 cell noCPT: qHTS for Inhibitors of human tyrosyl-DNA phosphodiesterase 1 (TDP1): qHTS in cells in absence of CPT. DT40 Tdp1-/- hTDP1 cells, no CPT, ATP luminescence, 48 h. Potency, µM (doses to about 46.2 µM), actives largely listed as inhibitors. hit rate 15% among 420,000. AID 686978, 2013; note: nearly all actives have a fitted effect of over 55% in size
#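 Compound effects on proliferation are scored in DT40 Tdp1-/-;hTDP1 cells in the absence of CPT. ATP levels (CellTiter-Glo luminescence) are recorded after a ≥48 hr, 37 °C incubation.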
# ELG1 repair inh: ELG1-dependent DNA repair inhibition; HEK293T ELG1-luciferase reporter, luminescence, 16 h; DNA damage induced by 5-fluorouridine; Potency, µM (highest dose often 46.1 µM), actives largely listed as inhibitors; hit rate 2.3% among 330,000; AID 504467; note: nearly all actives have a fitted effect of over 55% in size
#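 Reporter activity after DNA damage by 5-fluorouridine is monitored. Compound-treated cells incubate 16 hr at 37 °C, then ONE-Glo is added for 30 min before luminescence reading.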
# IL-1B inflam inh: blocks inflammasome-driven IL-1 beta release. THP-1 LPS/ATP IL-1B secretion, AlphaLISA, 16 h; stronger effect = lower value. activity change, % at 57.5 µM. hit rate 4.7% among 360,000; in the data active = activity change below about -50%; inconclusive = mostly about -30% to -49%
#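 Secreted IL-1B measured by AlphaLISA bead assay after 16 h compound exposure of THP-1 cells; compounds (final up to 57.5 uM) added 1 h before LPS (250 ng/mL) and ATP (1.25 mM) stimulation; lower signal means less secretion.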
# Numbers stand for hits; – = inactive; ? = inconclusive; · = not tested or not shown. Hits are enriched below; roughly 19% of the tested compounds scored in any of these assays. Unless noted, calls come from the whole dose curve; as a rule, active = well fitted curve in the direction sought with a large enough effect; inconclusive = small, poorly fitted or top-dose-only effect, or another doubt; inactive = no such curve, though single readings can be large; an effect the other way counts as inactive or inconclusive.
SMILES,HT1080-NT tox,DT40 TDP1 CPT,HT1080 IDH1KD tx,TDP1 cell noCPT,ELG1 repair inh,IL-1B inflam inh
c1cc(-c2cc3c(o2)CCCC3OCCN2CCOCC2)cs1 (configuration not stated),–,?,–,?,·,–
CCOC(=O)c1cc(NC(=O)c2ccc(C)cc2)c(=O)n2c1oc1ccccc12,·,–,·,–,·,·
COc1ccc(/C=C(/NC(=O)c2ccccc2OC)C(=O)Nc2ccc(C(=O)O)cc2)cc1,–,–,–,–,–,–
COCCCNC(=O)CS(=O)(=O)Cc1nc(-c2cccc(OC)c2)oc1C,–,–,–,–,?,–
CC(=NCCc1c(C)[nH]c2ccc(OCc3ccccc3)cc12)C1=C(O)CC(c2ccccc2)CC1=O (configuration not stated),–,?,–,?,?,–
Cc1ccc(-c2nn3c(-c4ccccc4)nnc3o2)cc1,–,?,–,?,·,–
CC(C)CN(CCNC(=O)CN1N=C(c2ccc(Cl)cc2)CCC1=O)CC(C)C,–,–,–,–,–,–
COc1cccc(NC(=O)N(Cc2c[nH]c3ccccc23)C2CCCCC2)c1,·,8.2µM,·,18.4µM,·,·
CCN1C(=O)c2cccc3cccc1c23,–,29µM,–,?,?,–
CCCCOC(=O)Nc1ccc(C(C)C)cc1,–,–,–,–,?,-60
COC(=O)c1ccccc1NC(=O)c1ccc(COc2ccc(C)c(C)c2)o1,–,?,–,13µM,–,–
Cc1cc(C)cc(NS(=O)(=O)c2csc(C(N)=O)c2)c1,–,–,–,–,?,–
Cc1ccc2cccc(OCCCOc3ccccc3F)c2n1,–,?,–,?,–,-56
CCCC12CN3CC(C)(CN(C1)C3c1ccc(OC(C)C)cc1)C2=O (configuration not stated),–,–,–,?,–,–
C[C@@H]1COC(=O)[C@@H](NC(=O)OCC2c3ccccc3-c3ccccc32)C/C=C\C[C@@H](CC(=O)N(CCO)Cc2ccccc2)C(=O)N1,–,1.5µM,–,2.6µM,?,–
C[C@@H]1CN([C@@H](C)CO)C(=O)CCCn2nncc2CO[C@@H]1CN(C)C(=O)c1ccncc1,–,–,–,–,·,–
CCOC(=O)c1cc(-c2ccccc2)n(CCC(=O)NCCc2ccccc2)c1C,·,21µM,·,16µM,·,·
O=S1(=O)C=CC(Sc2nc3ccccc3[nH]2)C1 (configuration not stated),–,13µM,–,21µM,–,–
O=C(COC(=O)c1ccccc1F)Nc1ccc2c(c1)OCCO2,–,–,–,–,–,–
Cc1c(Cl)cccc1-n1ncc(C(=O)NC2CCCC2)c1C1CCN(C(=O)OC(C)(C)C)CC1,·,?,·,21µM,·,·
Cc1ccc(N2CCN(C(=O)CCc3nc4ccccc4[nH]3)CC2)c(C)c1,–,18µM,–,?,?,–
O=C(COC(=O)c1ccc(CSc2ccc(Cl)cc2)cc1)Nc1ccccc1,–,–,–,–,–,–
O=C1Nc2ccc(Cl)cc2C(C#CC2CC2)(C(F)(F)F)O1 (configuration not stated),?,?,?,?,–,–
Cc1nc(NCCCn2ccnc2)c2ccccc2n1,–,–,–,?,–,–
COCCCNC(=O)C(C#N)c1nc2ccccc2nc1N1CCN(Cc2ccccc2)CC1 (configuration not stated),–,23.1µM,–,?,–,-57.7
Cc1ccc(C(C)C)c(OCC(=O)c2c(O)c3ccccc3oc2=O)c1,–,?,–,23µM,·,–
CN1CCN(c2ccc(NC(=O)c3ccc4c(c3)OCO4)cc2)CC1,–,–,–,–,?,–
